CYP2C19 act: human CYP2C19 activators, primary screen, biochemical, luminescence; recombinant CYP2C19, luciferin-H EGE luminescence; hits give high values; 0 = fully inhibited enzyme, 1 = untreated enzyme; activation factor at 5 µM; Cytochrome P450 2C19 (Homo sapiens), P33261; 96,000 tested, under 10 active;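 active = activation factor of at least 2 at 5 µM in the primary screen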;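 also: 0 = wells with 2.5 mM tranylcypromine and 1 = vehicle-only wells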
Target sequence (P33261 whole entry, looked up): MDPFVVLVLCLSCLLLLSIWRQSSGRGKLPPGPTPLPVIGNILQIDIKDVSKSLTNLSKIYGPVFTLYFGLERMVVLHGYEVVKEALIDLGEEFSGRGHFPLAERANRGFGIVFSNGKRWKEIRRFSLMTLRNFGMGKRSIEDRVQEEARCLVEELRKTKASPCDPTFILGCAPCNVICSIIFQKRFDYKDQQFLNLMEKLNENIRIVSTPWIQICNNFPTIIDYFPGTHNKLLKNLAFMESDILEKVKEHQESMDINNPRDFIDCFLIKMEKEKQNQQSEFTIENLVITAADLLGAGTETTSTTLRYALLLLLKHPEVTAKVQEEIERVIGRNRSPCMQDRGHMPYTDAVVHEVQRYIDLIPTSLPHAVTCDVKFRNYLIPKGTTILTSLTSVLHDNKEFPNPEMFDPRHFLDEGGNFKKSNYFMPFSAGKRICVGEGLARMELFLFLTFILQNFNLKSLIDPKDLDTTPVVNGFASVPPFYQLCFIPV
CYP2C9 activ: human CYP2C9 activators, primary screen, biochemical, luminescence; Cytochrome P450 2C9 (Homo sapiens), P11712; recombinant CYP2C9, luciferin-H conversion; hits give high values; factor 1 = untreated enzyme, 0 = blocked; activation factor at 5 µM; 96,000 tested, 1.4% active; AID 1024, 2008;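 active = activation factor of 2 or more for CYP2C9 at a 5 µM dose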;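 also: 0 = sulfaphenazole-blocked wells and 1 = vehicle-only wells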
CYP2C9 inhib: blockers of cytochrome P450 2C9 activity – biochemical, luminescence, ADME assay, primary screen; inhibition, % at 5 µM; AID 777, 2007; CYP2C9 Supersomes, luciferin-H conversion; 96,000 tested, 20% active;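 active = blocking of liver enzyme CYP2C9 beyond about 50% at 5 µM, limit read from the data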
CYP2C19 inh: blockers of cytochrome P450 2C19 activity – biochemical, luminescence, ADME assay, primary screen; 96,000 tested, 21% active; P33261; AID 778, 2007; inhibition, % at 5 µM; CYP2C19 Supersomes, luciferin-H EGE luminescence, 30 min;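 active = CYP2C19 inhibition above a set limit at 5 µM in the primary screen, cut at about 50% in these data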;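 also: plate controls were negative control wells for no effect and 2.5 mM tranylcypromine positive control for full effect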
Starred values were filed as active, the others as inactive. Shown are actives, neighbours in structure and some others; about 31% of the full set was active somewhere.

SMILES	CYP2C19 act	CYP2C9 activ	CYP2C9 inhib	CYP2C19 inh
Cc1ccc(C(=O)N(CC(=O)NC2CCCC2)Cc2cccs2)s1	0.3	0.1	88*	74*
CC(=O)c1cccc(NC(=O)c2ccc(S(=O)(=O)N3CCCCC3)cc2)c1	1	1.1	-8	-1
COc1cc(C(=S)N2CCCC2)ccc1O	0.1	1.6	-61	88*
CCOc1ncccc1C(=O)OCCN1C(=O)c2ccccc2C1=O	0.4	0.9	15	59*
C=CCOC(=O)Nc1c(C(=O)OC)[nH]c2ccc(Cl)cc12	1	0.9	14	3
Fc1ccccc1NC(=S)NNc1ncc(C(F)(F)F)cc1Cl	0.4	0.1	87*	55*
O=C1C(=O)N(c2cccc(Cl)c2)C(c2ccccc2[N+](=O)[O-])/C1=C(\O)c1ccccc1 (stereo unspecified)	0.9	0.1	86*	10
COc1ccc(CCn2c(C)cc(C(=O)CSc3nnnn3-c3ccccc3)c2C)cc1	0.8	2.4*	-140	16
Cc1ccc(NC(=O)CSc2nnc(-c3cnccn3)n2Cc2ccco2)cc1	0.7	0.5	48	27
CCN(CC)c1nc2c(s1)C(=O)CC(C)(C)C2	0.5	1	-4	48
Cc1nc2ccccc2n1CC(=O)N/N=C\C=C\c1ccccc1	0.9	0.9	10	14
COC(=O)c1cccc(S(=O)(=O)N2CCN(c3nc4ccccc4s3)CC2)c1	0.8	0.7	26	24
COc1ccc(N2CCN(C(c3cccs3)c3nnnn3C3CCCC3)CC2)cc1 (stereo unspecified)	0.7	0.4	64*	29
O=C(COC(=O)c1ccc(Br)o1)NCc1cccs1	0.3	0.8	20	67*
CCn1cc(SCC(=O)N2CCOCC2)c2ccccc21	0.4	1	0	59*
O=C(COc1ccc(/C=N/NS(=O)(=O)c2ccccc2)cc1)NCc1ccccc1	1	0.8	17	-4
O=C(NCc1ccccc1Cl)C1CCN(S(=O)(=O)N2CCC3(CC2)OCCO3)CC1	0.9	0.8	16	15
CCOC(=O)C1=C(C)N=C2SC(C(=O)OC)=CC(=O)N2C1c1ccc(F)cc1 (stereo unspecified)	0.5	0.8	18	50*
CC(=O)c1ccc(S(=O)(=O)N2CCCC2)cc1	0.8	0.4	60*	17
CCCCNC(=O)c1ccc(N2CCOCC2)c(NS(=O)(=O)c2ccc(OC)cc2)c1	0.7	0.6	44	32
Cc1cc(Cl)ccc1OCCCC(=O)NC1CCN(C)CC1	0.9	1.1	-13	9
O=C(Cc1ccc(Br)cc1)Nc1ccccc1Sc1ccccc1	0.6	0.9	8	38
CCCNC(=O)c1ccccc1NC(=O)c1ccc(CSc2ccccc2)cc1	0.3	0.2	79*	74*
CC(C)OCCCn1c(=N)c(C(N)=S)cc2c(=O)n3ccccc3nc21	0.2	0.8	25	79*
O=C(NCCc1ccccc1)c1cnn2c(C(F)F)cc(C3CC3)nc12	0.1	0.5	46	87*
SMILES	CYP2C19 act	CYP2C9 activ	CYP2C9 inhib	CYP2C19 inh
CCc1ccc(-c2nn(-c3cc(Cl)ccc3[N+](=O)[O-])c(=O)c3ccccc23)cc1	1.2	0.7	28	-16
O=C(CCC1CCCCC1)NCc1ccncc1	0.1	0.5	47	89*
Cn1c(COc2ccccc2)nnc1SCC(=O)NCc1ccccc1	0.9	0.9	9	8
C/C(=N\NC(=O)c1cccc(S(=O)(=O)Nc2ccccc2Cl)c1)c1ccc(-n2ccnc2)cc1	0	0	100*	99*
O=C(CSc1nc2c(c(=O)n1-c1ccc(Cl)cc1)SCC2)Nc1ccc2c(c1)OCCO2	0.7	0.7	26	35
Cc1ccc(S(=O)(=O)NCC(=O)OCC(=O)NC(=O)c2cccn2C)cc1	0.9	0.8	19	8
O=C(Nc1ccccc1-c1ccccc1)C12CC3CC(CC(C3)C1)C2	0.8	1	3	19
C(=N\n1cnnc1)/c1cn(-c2cccs2)nc1-c1ccccc1	0.2	0.3	70*	81*
CCOc1ccc(NC(=O)N[C@@H](CCSC)C(=O)OC)cc1	1.2	1.1	-13	-18
COC(=O)c1[nH]c2cc(C)ccc2c1NC(=O)CN1CCc2cc(OC)c(OC)cc2C1	0.5	0.5	49	51*
O=C1c2ccccc2CCC12N=NCC2c1ccc(Cl)cc1 (stereo unspecified)	0.2	0.8	15	84*
CC(NC(=O)NC1CCCCC1)C(c1cccs1)N1CCN(C)CC1 (stereo unspecified)	1	0.9	11	-2
Cc1ccc(N=C(NOCc2ccc(Cl)cc2Cl)c2nonc2N)c(C)c1	0.6	0.3	74*	42
Cn1c(=O)c(-c2ccccc2N)nc2ccccc21	0.9	0.8	16	10
CCOc1ccccc1NC(=S)NC(=O)CCCOc1ccc(Cl)cc1Cl	0.8	1.1	-7	17
O=C(CCn1c(=O)c2sccc2n(CC(=O)NCc2ccco2)c1=O)NCc1ccccc1	0.8	0.4	61*	21
CC(C)CO/C(=N/S(=O)(=O)c1ccccc1)c1ccccc1	0.2	0.2	78*	76*
CC(C)(C)c1ccc(C(=O)C=[N+]=[N-])cc1	1.2	1.2	-22	-23
C=CCOC(=O)C1C(=O)CC(C)(O)C(C(=O)OCC=C)C1c1ccc(OCC)cc1 (stereo unspecified)	0.8	0.8	22	22
Cc1c(/C=N/NC(=O)c2cc(=O)[nH]c(=O)[nH]2)c2ccccn2c1C(=O)c1ccccc1	0.9	0.5	50*	9
CCOC(=O)N1CCN(C(=O)Nc2cccc(Cl)c2)CC1	0.4	0.8	18	61*
COc1ccc(CCNC(=O)CSc2nc(N)c3c(C)c(C)oc3n2)cc1OC	0.4	0.6	40	62*
CC(=O)N=c1sccn1CC(=O)c1ccc([N+](=O)[O-])cc1	0.8	0.9	14	24
O=C(CCc1ccccc1)Nc1ccc(NC(=O)c2ccco2)nc1	0.8	0.7	25	17
N=C1/C(=C\c2ccc(SCc3ccco3)o2)C(=O)N=C2SC=NN12	1	0.3	74*	-5
COc1ccc2[nH]c(=O)c(CN(CCCN(C)C)C(=O)Nc3ccccc3)cc2c1	0.9	1	2	11
Cc1ccc(S(=O)(=O)NCC2CCC(C(=O)O)CC2)cc1 (stereo unspecified)	1	0.9	8	4
Cc1cccc(N2CCN(C(=O)CCCSc3nc4ccccc4[nH]3)CC2)c1C	0.6	0.6	44	42
Cc1cc(C(c2nnnn2Cc2ccccc2)N2CCOCC2)c(C)n1-c1ccc2c(c1)OCO2 (stereo unspecified)	0	0.1	90*	96*

Bioassay records: PubChem BioAssay, Sanford-Burnham Center for Chemical Genomics
